Tau fibril ThT = tau fibrillization inhibition (ThT binding); recombinant tau K18 P301L, heparin-induced fibrillization, ThT fluorescence; Potency, µM (titrated, usually from 57.4 µM), for the others: at the top dose activity, negative = inhibition, hits mostly inhibitors; hit rate 2.1% among 270,000; AID 1460; note: potency is the fitted concentration of half-maximal effect; nearly all actives have a fitted effect of over 55% in size
Target sequence (P10636 561-689 P618L limits assumed): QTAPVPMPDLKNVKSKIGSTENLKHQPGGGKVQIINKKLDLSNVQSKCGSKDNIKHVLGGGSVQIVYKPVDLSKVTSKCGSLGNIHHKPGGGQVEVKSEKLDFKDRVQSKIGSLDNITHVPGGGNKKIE
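K18 P301L tau (15 uM + 0.24 uM Alexa 594-tagged), heparin 20 uM, NaOAc pH 7, 6 h 37 C; ThT 30 uM, 1 h RT, ex 450/em 510 nm.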
Tau fibril FP = tau fibrillization inhibition (FP); P10636; K18 P301L tau heparin fibrillization, Alexa594 FP, 6 h; Potency, µM (highest dose often 57.7 µM), for the others: at the top dose activity, negative = inhibition, actives largely listed as inhibitors; hit rate 0.39% among 280,000; AID 1468; note: potency is the fitted concentration of half-maximal effect; nearly all actives have a fitted effect of over 55% in size
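Quantitative HTS format: compounds meet 15 uM recombinant K18 P301L tau and Alexa 594-tau tracer in 100 mM sodium acetate pH 7; 20 uM heparin triggers fibrillization at 37 C over 6 hr; FP gives the signal.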
Sfp PPTase inh = inhibitors of Bacillus subtilis Sfp phosphopantetheinyl transferase. Potency, µM, for inactives: largest response in the series, negative = inhibition, hits mostly inhibitors. hit rate 3.5% among 310,000. Biochemical Sfp PPTase activity, qHTS. AID 1490;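 note: the enzyme is Sfp with the accession as filed and its product quenches rhodamine fluorescence; potency is the fitted concentration of half-maximal effect; 0% = enzyme reaction without inhibitor and -100% = no enzyme wells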
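Step 1, compound plus 15 nM Sfp-PPTase, 15 min, room temperature. Step 2, add rhodamine-CoA (5 uM) and BHQ-2-YbbR (12.5 uM). Step 3, read 525/598 nm fluorescence at 0 and 30 min.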
Coupling enz = counter-screen for Giardia aldolase inhibitors: coupling enzyme system | coupling enzyme system counterscreen, AmpLite Red fluorescence | activity change, negative = inhibition, % at 58.2 µM, hits read low | hit rate 0.67% among 290,000; in the data active = activity change below about -30%
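First, compound is pin-transferred into glyceraldehyde-3-phosphate coupling-enzyme reagent at 57.5 uM final and held 10 min at RT. Next, substrate, coupling system and AmpLite Red are added. After 20 min RT, fluorescence (525/598 nm) is read.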
Tau fluor cs = counter-screen for tau fibril formation inhibitors. tau K18 P301L (four-repeat tau fragment) Alexa594 fluorescence, heparin fibrillization. Potency, µM (doses to about 57.7 µM), inactives show at the top dose activity change, negative = decrease. hit rate 0.93% among 280,000; note: potency is the fitted concentration of half-maximal effect; nearly all actives have a fitted effect of over 55% in size
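Human K18 P301L tau (15 uM unlabeled plus 0.24 uM Alexa 594-labeled, final) in 100 mM sodium acetate pH 7 was mixed with compound and 20 uM heparin and incubated 6 hr at 37 C.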
An asterisk follows results filed as active; ? = inconclusive; . = no result given; [ ] = dose if it differs, or a comment. Hits are enriched below; roughly 5.2% of the tested compounds scored in any of these assays. Unless noted, calls come from the whole dose curve; as a rule, active = well fitted curve in the direction sought with a large enough effect; inconclusive = small, poorly fitted or top-dose-only effect, or another doubt; inactive = no such curve, though single readings can be large; an effect the other way counts as inactive or inconclusive. Unless noted, % is set by controls: 0 for no effect and ±100 for the full control effect.

SMILES	Tau fibril ThT	Tau fibril FP	Sfp PPTase inh	Coupling enz	Tau fluor cs
COc1cccc(-c2nnc(SCC(=O)Nc3ccc4c(c3)OCCO4)n2Cc2ccco2)c1	-18.4%	-1.7%	?	5.9	-26.6%
COC(=O)C1=CO[C@@H](C)[C@@H]2CN3CCc4c([nH]c5ccccc45)[C@@H]3C[C@H]12	.	.	-6.7%	-31.3*	.
CCN=c1sc(C(=O)NCCc2ccccc2)cc(=O)n1CC	?	-7.1%	56.2µM*	6.0	-10.2%
COc1ccc(N2CCN(c3nc(=S)n(-c4ccccc4)c(C)c3C(C)=O)CC2)cc1	28.2µM*	?	0.2%	2.6	-24.0%
COc1ccc(-c2[nH]c(-c3ccccc3)nc2SCC(=O)Nc2nccs2)cc1	-2.3%	1.6%	-0.7%	7.5	-4.0%
COc1ccc(/C=N/NC(=O)CC(=O)NCc2cccnc2)c(OC)c1	-2.6%	8.6%	9.0%	1.3	-1.8%
Cc1oc(-c2ccc3c(c2)OCCO3)cc1C(=O)NC(Cc1ccccc1)C(=O)O (stereo not drawn)	?	-7.3%	22.4µM*	7.3	-13.1%
COc1ccc(N2CCC(CNC(=O)Nc3ccc(OC)cc3OC)C2)cc1 (stereo not drawn)	14.1µM*	-5.6%	-20.8%	-30.6*	?
O=[N+]([O-])c1cc(C(F)(F)F)cc([N+](=O)[O-])c1NCCNC(=S)Nc1cccc(F)c1	?	-7.3%	3.5%	-2.8	8.91µM*[quencher]
CC(C)(C)OC(=O)[C@H](Cc1ccccc1)NC(=O)c1[nH]cnc1C(=O)Nc1ccc(Cl)cc1	14.9%	12.6µM*	21.0%	-1.1	?
NS(=O)(=O)c1ccc(N=Nc2c(=O)[nH]n3c(=O)c4c([nH]c23)CCCC4)cc1	7.94µM*	5.4%	7.0%	11.1	-28.8%
COc1ccccc1CNC(=O)CSc1ccc(C)cc1	5.6%	8.6%	11.3%	-30.2*	-6.2%
CCn1c(=O)cc(OCC(=O)NCCc2cccc(C)c2)c2ccccc21	-13.1%	4.3%	79.4µM*	-0.4	-13.1%
C[C@@H](c1ccccc1)N1C(=O)[C@@H]2[C@H]3C(=CC[C@H]2C1=O)C(=O)[C@H]1O[C@H]1[C@H]3O	?	?	14.9%	-2.5	-13.6%[11.6 µM]
CCOc1ccc(CC(=O)NCCc2sc3nc(-c4ccc(F)cc4)nn3c2C)cc1	-2.9%	-7.6%	.	.	-11.3%
CCOC(=O)c1c(NC(=O)c2ccccc2C(=O)O)sc2c1CCCC2	.	.	13.4%	11.4	.
CCOC(=O)CSc1nc2c(c(=O)[nH]c(=O)n2C)n1C/C=C(/C)Cl	1.1%	0.2%	50.1µM*	1.4	1.1%
CCOc1cc(N2CCOCC2)c(OCC)cc1NC(=O)c1ccccc1C	-1.1%	8.2%	3.9%	-2.1	-6.2%
COc1ccccc1NC(=O)CSc1nnc(N)s1	-15.2%	-4.4%	.	.	6.0%
O=C(Nc1ccc([N+](=O)[O-])c(NC(=O)C2CCCO2)c1)C1CCCO1 (stereo not drawn)	?	-3.4%	-6.1%	-6.8	-10.9%
c1ccc(OCc2nnc3sc(C4COc5ccccc5O4)nn23)cc1 (stereo not drawn)	?	-1.3%	25.1µM*	1.2	-21.2%
Cc1cc(N2CCOCC2)nc2ccc(NC(=O)CCC(=O)N3CCCCC3)cc12	?	2.8%	10.5%	0.6	-12.9%
CCc1ccccc1NC(=O)/C(=C/c1ccco1)c1ccccc1	?	-6.3%	44.7µM*	-7.3	-19.4%
O=[N+]([O-])/C(C(Cl)=C(Cl)Cl)=C(/NC1CC1)Sc1ccccc1	?	?	-14.3%	-5.7	-18.0%
CCOC(=O)C1CSc2[nH]c(=O)sc2C1c1ccccc1 (stereo not drawn)	-18.9%	7.1%	39.8µM*	0.9	-19.2%
SMILES	Tau fibril ThT	Tau fibril FP	Sfp PPTase inh	Coupling enz	Tau fluor cs
CC(=O)N1CCN(C2=Nc3cccc4cccc2c34)CC1	?	1.9%	-10.3%	-47.3*	3.0%
COC(=O)/C=C(\C)N=Nc1c(O)[nH]c2ccccc12	11.2µM*	-5.5%	6.7%	-7.6	-20.4%
COc1ccc2c(c1)-c1nc(/N=C/c3ccccc3O)sc1CC2	31.6µM*	?	-18.8%	-16.7	?
COc1ccc(C2NC(=O)C(C#N)=C(S)N2c2cccc(C)c2)cc1OC (stereo not drawn)	?	?	31.6µM*	2.7	-15.4%
O=C(N/N=C/c1sc2ccccc2c1O)c1cccc2ccccc12	10µM*	-12.6%	1.2%	3.7	?
CC(=O)c1cc(O)c2ccccc2c1O	28.2µM*	?	44.7µM*	-33.0*	?
O=C(Nc1ccc(F)cc1F)c1csc(-c2ccncc2)n1	-7.7%	4.7%	9.0%	1.7	-2.7%
